KDM5B inhibitor: blocks human KDM5B histone demethylase activity | Potency, µM (doses to about 57.7 µM), hits mostly inhibitors | 2.6% of 220,000 active | KDM5B demethylase, FDH-coupled NADH fluorescence (FDH is formaldehyde dehydrogenase); active = well fitted inhibition curve with a large enough effect; note: 0% is about no effect; nearly all actives have a fitted effect of over 70% in size
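Inhibition is measured as reduced NADH fluorescence generation from FDH coupling to formaldehyde release. Truncated KDM5BΔAP at 200 nM final acts on H3K4me3 peptide (12.5 µM in substrate mix) in pH 7.5 HEPES buffer with Tween-20, 30 min, room temperature.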
Starred values were filed as active, the others as inactive; i = inactive. Many of the other results were omitted from the sample, so hits are more common in it than they were. Potency is the fitted concentration of half-maximal effect.

SMILES	KDM5B inhibitor
C[C@@H]1CN(C(=O)c2ccc3c(c2)NC(C)(CCCCc2ccccc2)CO3)C[C@H](C)O1 (stereo not given in full)	35.5µM*
COc1ccc(NC(=O)CCc2c(C)[nH]n(-c3ccc(F)cc3)c2=O)cc1OC	i
Cn1ccc2c(C(=O)NCc3cccnc3)nc(-c3cncnc3)cc21	i
O=C(CCc1ncc(-c2ccc(F)cc2F)o1)Nc1ccc(Cl)cc1	i
CC(C)C1CN(C(=O)c2n[nH]c3c2CCC3)CCC(=O)N1CC1CC1 (stereo not given)	i
NC(=O)C(c1ccccc1)(c1ccccc1)c1ccccc1	i
O=C(NCCC1CCCCC1)c1c[nH]c2ncccc12	i
O=C(Nc1nn(-c2cccc(F)c2)c2cccc(N3CCOCC3)c12)C1CCC1	31.6µM*
CC(=O)N1CCC(C(=O)Nc2ccc(Cl)cc2)CC1	i
CCC(C(=O)N1CCN(Cc2ccc(C)c(C)c2)C(=O)C1)n1cccn1 (stereo not given)	i
COc1ccc(-c2cc3c(cn2)CN(Cc2cccnc2)CCN3)cc1F	35.5µM*
COCC(=O)NC1CCN(c2nc3ncccc3o2)CC1	31.6µM*
CCNC(=O)c1ccc(CSc2nc3ccncc3n2Cc2ccc(F)cc2)cc1	i
CCc1n[nH]c(CC2CCN(C(=O)C3(c4ccccc4)CC3)CC2)n1	i
COCCN1CCCCCC(O)c2cc(C(=O)NCCc3ccccc3)ccc21 (stereo not given)	i
COCCNc1ncc(-c2ccc(NC(C)=O)cc2)c2c1OCC2	35.5µM*
O=[N+]([O-])c1cccc(CON=C2CCC3(CC2)OCCO3)c1	i
COc1cc(C#N)ccc1OC(=O)c1oc2ccccc2c1C	i
Cn1ccc(NC(=O)c2ccc3c(c2)NC(C)(CCCCc2ccccc2)CO3)n1 (stereo not given)	31.6µM*
Nc1ccc(Sc2ccccc2Cl)cc1	i
Cc1cccc([C@H]2C[C@@H](O)[C@@H](O)[C@@H]2NCC(C)(C)O)c1	i
Cc1nc2c(=O)n(-c3ccc(F)cc3F)nc(C)c2s1	i
COc1ccc(-c2nnc(SCC(=O)N3CCCCC3)o2)cc1	i
C[S+](=O)([O-])Nc1cccc(Nc2cnc3ccc(-c4cccc(CO)c4)nn23)c1	i
Cn1nc(CC(=O)Nc2ccc(Cl)cc2)c2ccccc2c1=O	i
SMILES	KDM5B inhibitor
COCc1ccc2c(c1)c(OC(C)(C)C(=O)NC1CC1)nn2Cc1ccccc1	35.5µM*
CC(C)Oc1ccc(C(=O)NC2CCN(Cc3ccccc3)CC2)cc1	i
CCn1ncc(C(=O)Nc2ccc(F)cc2)c1C	i
Cc1cccc(CC(=O)NCC2Cn3cccc3C(=O)N2C)c1 (stereo not given)	i
O=C(NCc1cccnc1)c1cccc2ccccc12	i
CCN(CC)CC[C@H]1CN(C(=O)Nc2ccccc2)CC[C@H]1CC(=O)O	i
CN(C)CCC(=O)N1Cc2ccccc2CC2(CCCN(CC3CCOCC3)C2)C1 (stereo not given)	i
CCOc1ccccc1CN1CCCC(c2nc(-c3cccnc3)no2)CCNC(=O)CC1 (stereo not given)	i
COc1cc(NC(=O)c2nc3ccccc3nc2N2CCCCC2)cc(OC)c1OC	i
O=C(CCc1nnn2c1CN(C(=O)COc1ccc(F)cc1)CC2)N1CCCC1	i
COc1ccc(OC)c(NC(=O)Cn2c(-c3ccc(F)cc3)nc(C)c(CCO)c2=O)c1	20µM*
COc1cc(C(=O)Nc2ccccc2)nc2ccc(Cl)cc12	i
COc1cccc(CN2C[C@@H]3C(=O)N(Cc4ccc5c(c4)OCO5)C(=O)[C@@H]3C2)c1OC	i
Cc1cc(C[C@@H]2COC[C@@H]2NC(=O)COc2cccc(C)c2C)on1	20µM*
Cc1c(CN(C)Cc2cccc(C(=O)Nc3ccc(C#N)cc3)c2)cnn1C	i
CC(C)c1cc(N)n[nH]1	i
O=C(COc1ccccc1)NCCc1csc(-c2cccnc2)n1	i
CCCOc1cccc(C(=O)N2CCN(C(=O)C3CCCO3)CC2)c1 (stereo not given)	i
O=C(NCC#Cc1ccccc1)C1CCCN(C(=O)C2CC2)C1 (stereo not given)	i
COc1cc(CC(=O)N2Cc3[nH]cnc3CC2C(=O)O)cc(OC)c1OC (stereo not given)	i
CC(=O)N1CCc2nc(-c3ccccc3)nc(-c3ccc(Cl)cc3)c2C1	i
COCC(=O)N(C1CCOCC1)C1CCN(S(=O)(=O)c2cccnc2)CC1	i
COc1ccc(OC2CCN(C(C)=O)CC2)c(C(=O)N(C)CC2CCCCO2)c1 (stereo not given)	i
Cc1cc(NC(=O)C(C)Sc2nnc(C)n2-c2ccccc2C)no1 (stereo not given)	i
Cn1ccc2c(C(=O)NCc3cccnc3)nc(-c3cnn(Cc4ccccc4)c3)cc21	i
SMILES	KDM5B inhibitor
CN(C)c1nc2c(c(=O)[nH]1)CCN(Cc1cc(Cl)ccc1F)CC2	i
CC(C)CNc1ccc2nnc(-c3ccc(F)cn3)n2n1	31.6µM*
CCCCn1nc(C(=O)Nc2nc(-c3cc(F)ccc3F)cs2)c2ccccc2c1=O	i
Cc1ccc(C)c(N2CCN(C(=O)CCS(=O)(=O)c3cc4c5c(c3)CCN5C(=O)CC4)CC2)c1	i
CNC(=O)c1ccc2c(c1)NC(C)(CCCCc1ccccc1)CO2 (stereo not given)	31.6µM*
NC1CCc2nn(CC(=O)NCCc3nc4ccccc4[nH]3)c(=O)n2CC1 (stereo not given)	i
CN1CCCC12Cc1ccccc1CN(S(=O)(=O)c1ccccc1)C2 (stereo not given)	i
CC(=O)NC1(C)CCN(Cc2ccc(-c3cccc4ncccc34)cc2)C1 (stereo not given)	39.8µM*
CC(=O)NCCNC(=O)CN1CCCC(c2nc3ccccc3o2)C1 (stereo not given)	i
Cc1cc(F)ccc1NC(=O)C1CCN(c2cnc3ccccc3n2)CC1	i
COc1cc(C=O)c(Br)cc1OC(C)C	i
O=C(NC1CCN(c2cc(-c3ccc(F)cc3)[nH]n2)CC1)c1ccc(F)cc1F	i
Cc1ccccc1NC(=O)C(=O)NCC(c1ccc2c(c1)OCO2)N1CCN(C)CC1 (stereo not given)	i
CCc1ccc(Cn2nc(C3CC3)nc2-c2cnn(C)c2)cc1	i
CNc1ccc(C)cc1C(=O)NC(C(=O)O)c1c(C)n[nH]c1C (stereo not given)	31.6µM*
O=C1CN(C(=O)[C@H]2CN(Cc3ccccc3)C[C@H]2C(=O)O)CCN1	i
CCN(CC)C(=O)CCc1nc(C2CCCN2C(=O)c2ccccc2)no1 (stereo not given)	i
COc1ccc(NC(=O)c2ccc3c(c2)OCCN(CCC(F)(F)F)C3)cn1	i
COCc1ccc2c(c1)c(OC(C)(C)C(=O)NC1CCOCC1)nn2CCC(C)C	39.8µM*
CCOc1ccc(Nc2nc3ccccc3nc2NS(=O)(=O)c2cccs2)cc1	i
O=C(NCCCCc1ccccc1)c1ccncc1	i
COc1ccc(-c2nc(-c3c(C)noc3C)cc3cc(CN(C)C)oc23)cn1	31.6µM*
O=C(c1nc(-c2ccccc2)c2ccccn12)N1CCOCC1	39.8µM*
O=C(Cn1nc2c(-c3nc(-c4cccc(F)c4)no3)cccn2c1=O)NCc1ccc(F)cc1	i
